PINK1 expr mod = PINK1 expression modulation; hit rate 0.2% among 410,000; PINK1 immunofluorescence, high-content cytometry, 24 h; Potency, µM (titrated, usually from 76.6 µM), usual class: activators; active = well fitted activation curve with a large enough effect; inconclusive = small, poorly fitted or top-dose-only effect; cell line not stated here; also: nearly all actives have a fitted effect of over 65% in size
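Fluorescence from anti-PINK1 antibody, together with nuclear and cell stains, was scanned on a laser-scanning cytometer. Before staining, stable-line cells were incubated 24 hours with compounds at 5 concentrations; primary antibody 12 h at 10 degrees C.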
RORg inh = ROR gamma (mouse) transcription inhibition. AID 2551. Potency, µM (series often up to 53.6 µM), usual class: inhibitors. Drosophila S2 Gal4-RORgamma UAS-luciferase reporter, 20 h. hit rate 5.4% among 310,000. P51450; also: nearly all actives have a fitted effect of over 60% in size
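In this cell-based reporter format, copper sulfate (700 uM final) drives Gal4–ROR gamma fusion expression from a metallothionein promoter in Drosophila Schneider cells; compounds preincubated 1 hr, reporter read after 20 hr at ambient temperature.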
Gal4-VP16 FLuc = counter-screen for ROR gamma inhibitors: Gal4-VP16 reporter. Drosophila S2 Gal4-VP16 UAS-luciferase, luminescence, 20 h. Potency, µM (top dose mostly 53.6 µM), actives largely listed as inhibitors. hit rate 3.5% among 310,000. AID 2546;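 also: Gal4-VP16 expression switched on by copper sulfate through the metallothionein promoter; nearly all actives have a fitted effect of over 50% in size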
ClpP mod = qHTS Assay for Activators of ClpP. purified B. subtilis ClpP, FRET peptide cleavage, 20 min. Potency, µM (highest dose often 57.5 µM). hit rate 1.9% among 340,000. AID 651965, 2013; active = well fitted falling curve with a large enough effect; inconclusive = small, poorly fitted or top-dose-only effect; inactive = no such curve, though single readings can be large or run the other way; also: the source files actives as falling curves though it sought activators and does not explain the sign; nearly all actives have a fitted effect of over 65% in size
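ClpP 10 microg/mL final, pH 8 Tris/KCl buffer with BSA, glycerol, Tween-20; compound pinned in; FRET-FV substrate; RT 20 min; Ex320/Em430; ΔFRET vs ADEP 5.8 microM, DMSO, no enzyme.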
Sfp PPTase inh = blocks B. subtilis Sfp PPTase activity | Q9F4F7 | hit rate 3.5% among 310,000 | Biochemical Sfp PPTase activity, qHTS | Potency, µM, actives largely listed as inhibitors;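 also: the enzyme is Sfp with the accession as filed and its product quenches rhodamine fluorescence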
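With Hepes-Na pH 7.6 buffer containing 10 mM MgCl2, Sfp (15 nM) modified BHQ-2-YbbR (12.5 uM) using rhodamine-CoA (5 uM). Two reads 30 minutes apart at 525/598 nm yielded each well's rate.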
Epigenetic reg = epigenetic control regulation, reporter derepression; Potency, µM (top dose mostly 53.9 µM), actives largely listed as activators; murine LDR cells, GFP reporter derepression, 30 h; hit rate 0.2% among 280,000; also: nearly all actives have a fitted effect of over 60% in size
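Derepression of a silenced CMV-GFP reporter in murine LDR cells is scored by enumerating GFP-positive cells with a laser-scanning microplate cytometer after 30 hours of treatment at 37 C.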
Numbers stand for hits; - = inactive; ? = inconclusive; . = not tested or not shown; [ ] = dose if it differs, or a comment. Only some compounds are listed: those with a hit (about 8.1% of all), similar ones and a draw of the others. Unless noted, calls follow the shape of the dose curve; as a rule, active = well fitted curve in the direction sought with a large enough effect; inconclusive = small, poorly fitted or top-dose-only effect, or another doubt; inactive = no such curve, though single readings can be large; an effect the other way counts as inactive or inconclusive.

SMILES	PINK1 expr mod	RORg inh	Gal4-VP16 FLuc	ClpP mod	Sfp PPTase inh	Epigenetic reg
CCOC(=O)c1cc(C#N)c(SC)nc1C	-	-	-	-	-	-
NC1(C(=O)O)CC(C(=O)O)C1 (stereo not drawn)	.	-	-	.	50.1µM	-
COc1cc2cc(CN(Cc3nnnn3Cc3ccccc3)CC3CCCO3)c(=O)[nH]c2cc1OC (stereo not drawn)	-	-	?	28µM	56µM	-
Cc1ccc(CNC(=O)c2ccc(Cn3c(SCc4ccc(F)cc4)nc4cccnc43)cc2)o1	-	.	.	28µM	.	-
CCCn1c(SCC(O)c2cccc(OC)c2)nc2ccccc21 (stereo not drawn)	-	.	.	-	.	-
CC(Oc1ccc(Cl)cc1Cl)C(=O)NN=C1CCN(C)CC1 (stereo not drawn)	-	7.1µM	10µM	-	-	-
CC/C(=N/Nc1ccccc1)c1cnnc(-c2ccccc2)n1	?	-	-	-	-	-
COc1ccccc1CN1CCOc2ccc(CN3CCC(Oc4cccnc4)CC3)cc2C1	-	.	.	.	.	.
COc1ccc2c(c1)CC/C(=C/c1ccco1)C2=O	-	-	?	-	-	-
CSc1nc(-c2ccco2)nn1S(=O)(=O)c1ccc(C)cc1	-	-	-	-	45µM	-
Cc1ccc(CNC(=O)c2ccccc2SCC(=O)NCC2CCCCC2)cc1	-	-	-	-	-	-
CC(C)Cn1c(-c2csc3ccccc23)n[nH]c1=S	-	1.12µM	6.31µM	-	-	-
Cc1ccc(Nc2c(-c3ccccn3)nc3cccc(C)n23)cc1	?	4.5µM	?	-	-	-
CCOc1cnc(-c2ccc(OC)cc2)o1	-	-	-	25.1µM	-	-
Cc1ccc2c(c1)ncc[n+]2CC(=O)c1ccc(F)cc1	.	.	.	-	.	.
CC(=O)NC(c1ccccc1)c1cc(Cl)c2cccnc2c1O (stereo not drawn)	-	1.41µM	1.12µM	.	-	.
N#Cc1ccc(-c2nc3ccccc3c(=O)n2O)cc1	-	16µM	?	-	-	.
Cc1cc(-c2ccc(N=Nc3cc(S(=O)(=O)O)c4ccccc4c3N)c(C)c2)ccc1N=Nc1cc(S(=O)(=O)O)c2ccccc2c1N	.	-	-	.	.	.
CNC(=O)c1c(NC(=O)c2nc(SCc3ccc(C)cc3)ncc2Cl)sc2c1CCCC2	-	.	.	-	.	22µM
CCOC(=O)C(=O)Nc1cc([N+](=O)[O-])ccc1C	-	-	-	-	-	-
Fc1cccc(-c2cc3nc(-c4ccccc4)cc(N4CCC5(CC4)OCCO5)n3n2)c1	-	-	-	?	-	-
COc1ccc(-c2cc(-c3ccccc3)c(C#N)c(SCC(=O)Nc3ncc(C)s3)n2)cc1	-	-	-	7.9µM	-	-
CCCCn1c(CNC(=O)CC)nc2ccccc21	-	-	-	-	-	-
CC(C)Oc1ccc(CNC(=O)C2CCN(C(=O)N3CC(C)Oc4ccccc43)CC2)cc1 (stereo not drawn)	-	.	.	-	.	-
Cc1cc(C)c2nc(NC(=O)c3ccc(S(=O)(=O)N4CCC(C)CC4)cc3)sc2c1	-	.	.	-	.	-
SMILES	PINK1 expr mod	RORg inh	Gal4-VP16 FLuc	ClpP mod	Sfp PPTase inh	Epigenetic reg
NC(=S)NN=C1CCCCCCCC1	-	.	.	-	.	.
Cc1nn(C)cc1CN1CCOc2ccc(CN3CCC(Oc4cccnc4)CC3)cc2C1	-	.	.	.	.	.
Clc1ccc(SCc2csc(N3CCOCC3)n2)cc1	-	-	-	-	-	-
Clc1cccc(/C=N/Nc2nnc(Cl)c3ccccc23)c1	.	3.2µM	?	-	-	-
CCOCCCNC(=O)c1cnc2sc(N3CCCCCC3)nn2c1=O	-	.	.	16µM	.	-
O=C(Nc1nc2ccccc2n1CCN1CCOCC1)c1ccc(Cl)cc1	-	0.4µM	2.8µM	.	-	-
Cn1cccc1/C=N/n1c(-c2ccc(Cl)cc2Cl)n[nH]c1=S	-	2.82µM	?	-	-	-
COc1ccc2nc(NC(=O)c3cc(=O)c4cc(C)cc(C)c4o3)sc2c1	-	.	.	-	.	-
N[C@@]1(C(=O)O)CN[C@@H](C(=O)O)C1	.	.	.	.	22.4µM	-
CCOC(=O)c1cc(NC(=O)c2ccc(C)cc2)c(=O)n2c1oc1ccc(Cl)cc12	-	.	.	-	.	-
O=C(CSc1nccn1Cc1ccco1)Nc1cc(C(F)(F)F)ccc1Cl	-	.	.	-	.	-
Cc1cccc(NC(=O)COc2ccc(/C=C\c3[nH]c(=O)[nH]c(=O)c3[N+](=O)[O-])cc2)c1	-	-	-	.	50µM	-
CN1C(=O)NC(c2ccccc2)(C(F)(F)F)S/C1=C(/C#N)c1nnc(N2CCOCC2)n1-c1ccccc1 (stereo not drawn)	-	14µM	?	-	-	-
COC(=O)[C@@H]1C2CC3c4[nH]c5cc(OC)ccc5c4CCN3CC2C[C@H](OC(=O)c2cc(OC)c(OC)c(OC)c2)C1OC (stereo partly drawn)	.	-	-	.	-	?
COc1cccc(-c2sc3cc(OC)c(OC)cc3c2-c2ccc(OCCN3CCCCC3)cc2)c1	-	.	.	28µM	.	.
Cc1ccc(-c2nc(C#N)c(NCc3ccco3)o2)cc1	-	-	-	20µM	-	-
CCOCc1[nH]c(=S)[nH]c(=O)c1Cc1ccc(OCC)cc1	-	-	-	.	?	-
O=C(COCc1cc(-c2ccc(F)cc2)on1)Nc1cc(Cl)ccc1O	-	.	.	-	.	-
O=C(N/N=C/c1c(O)n(-c2ccc(Cl)cn2)c(=O)c2ccccc12)C1CC1	-	5.62µM	7.94µM	-	-	-
COCCCNC(=S)N/N=C/c1ccc2ccccc2c1	-	4.5µM	18µM	-	-	-
O=c1c2ccccc2nc(-c2ccccc2Cl)n1O	-	10µM	?	.	-	-
CCc1n[nH]c(=S)n1/N=C/c1ccc2c(c1)OCO2	-	11µM	?	-	-	-
O=C(CSc1nnc(-c2ccco2)n1Cc1ccco1)NCc1cccs1	-	-	-	-	-	-
COc1cc(Cl)c(C)cc1N1C(=O)[C@@H]2C[C@H]1CN2Cc1ccccn1	-	.	.	.	.	.
COc1ccc2[nH]c(=O)c(CNc3ccccc3)cc2c1	-	-	-	15.8µM	50.1µM	-
Cc1ccc2nc(-c3ccncc3)cc(C(=O)NCCc3ccc(F)cc3)c2c1	?	-	-	.	-	?
